Where “and” joins values, the source holds several entries; their conditions need not be identical. Equal values may be shown once. The panel holds about 83,000 compounds, 20% with a hit somewhere; the sample as a whole holds those more often.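 How to read the values: 0–100, growth inhibition (40 = 60% inhibited); 0, no net growth; -100 to 0, cell death (-40 = 40% of starting cells died; -100 = all dead).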 A number with no mark means an inactive call. Calls of active or inactive are those of the source. The calls were made as follows: active = growth percent below 10; inactive = the rest.

This assay has as its system MDA-MB-468 breast. In words: NCI-60 one-dose screen, 48 h (100 = growth as untreated, 0 = no growth, -100 = all killed). Conditions: 10 µM unless noted.
`O=C(Nc1cccc(C2=NCCN2)c1)c1ccc(-c2ccc(C(=O)Nc3cccc(C4=NCCN4)c3)cc2)cc1`: the growth is 62%.
The result for `COc1cnc2c(c1)C(=O)c1c-2n(CCCN2CCOCC2)c(=O)c2cc(F)ccc12` reads -50.1% (active); that for `COc1ccccc1S(=O)Nc1ccccc1` (stereo not given), 97.2%; that for `COc1ccc(C(=O)CSc2nc3c(c(Nc4ccc(S(N)(=O)=O)cc4)n2)CCCC3)cc1`, 108%.
The result for `COc1ccc(-n2cc(COc3ccc4c5ccnc(C)c5n(CC(C)C)c4c3)nn2)cc1` reads 35.3%; that for `NC(=O)N1CCOCC1`, 111%.
The result for `O=C(Nc1ccccc1)Nc1ncnc2c1ncn2-c1ccc(Cl)cc1` reads 92.2%; that for `CCCNS(=O)(=O)c1ccc(Cl)cc1`, 102%; that for `CC[C@]12C=CCN3CC[C@]4(C(=C(C(=O)OC)C1)Nc1cc5c(cc14)[C@@H]1[C@H](O5)[C@@H](O)[C@@]4(CC)CC(C(=O)OC)=C5Nc6cc(OC)ccc6[C@@]56CCN1[C@@H]46)[C@@H]32`, -36.8% (active).
For `COc1ccc(Nc2nc(SC)nc(-c3cccc([N+](=O)[O-])c3)c2C#N)cc1`, the growth is 54.7%.
In the case of `CCOC(=O)N1C2CCC(C2)N1C(=O)OCC`, the growth was 105%.
For `c1ccc2oc(-c3cnc4nonc4n3)cc2c1`, the growth was 98.9%.
For the molecule `CCCCN(C)N=Nc1ccc(C(N)=O)cc1`, the growth is 102%.
The result for `COc1cc(-c2cc(-c3cccs3)c(C#N)c(N3CCOCC3)n2)cc(OC)c1OC` reads 55%.
On to `CCN(CC)c1ccc(NC2=C(Cl)C(=O)c3nc(C)ccc3C2=O)cc1`, for which the growth was -45% (active).
The result for `O=C(Nc1ccccc1)C(CCCCN1C(=O)c2ccccc2C1=O)N1C(=O)c2ccccc2C1=O` (stereo not given) reads 103%; that for `Cc1c(Cl)cccc1NC(=O)c1sc2nc3c(cc2c1N)CCCC3`, 15.1%.
On to `Cc1ccc(C2C3CC4CCCCC4N3[C@@]3(C(=O)Nc4cc(Cl)ccc43)C2C(=O)c2nc3ccccc3[nH]2)cc1` (stereo not given in full), for which the growth is -10.9% (active).
The result for `Fc1ccc(NC(=S)c2ccccc2)cc1` reads 97.5%; that for `Cc1ccc(S(=O)(=O)NC(CCC(=O)Nc2ccc(Cl)cc2)C(=O)Nc2ccc(Cl)cc2)cc1` (stereo not given), 29%.
The result for `OCCOSCCO` reads 98.2%; that for `C[C@@H]1CC2C3CCC4=CC(=O)C=C[C@]4(C)[C@@]3(Cl)[C@@H](O)C[C@]2(C)[C@@]1(OC(=O)c1ccco1)C(=O)CCl` (stereo not given in full), 104%.
With `CCOc1cccc(/C=N/NC(=O)c2cccc(Nc3ccnc(C(F)(F)F)c3)c2)c1O`, the growth was 31.4%.
The result for `Cc1nc2ccc(Nc3nc(NCCN4CCOCC4)nc(Nc4ccc(F)cc4)n3)cc2n1Cc1ccccc1` reads 14%; that for `COc1cc2c(O)n(CCCn3ccnc3)c3c4cnc5cccc(c(=O)c3c2cc1OC)c54`, 4.34% (active).
For `O=C1C(=O)N(CCCCn2cc(CO)nn2)c2ccccc21`, the growth is 98.6%.
The result for `CC(C)(C(=O)c1cccnc1)c1cccnc1` reads 96.4% and 96.1%; that for `S=C(Sc1ccc(Cl)cc1)Sc1ccc(Cl)cc1`, -37.6% (active).
Take `Cc1ccc(C(SCC(N)C(=O)O)(c2ccccc2)c2ccc(C)cc2)cc1` (stereo not given): the growth is -1.71% (active).
The result for `S=c1c2ncccc2c(-c2ccccn2)nn1Cc1ccccn1` reads 111%.
Turning to `CCOC(=O)c1cc(C(=O)c2ccc(O)c(O)c2)n2ccc(-c3ccn4c(C(=O)c5ccc(O)c(O)c5)cc(C(=O)OCC)c4c3)cc12`, the growth was 112%.
The result for `Cc1cccc(NCc2cn(-c3ccc(C(=O)O)cc3)nc2-c2ccc(C(=O)O)cc2)n1` reads 101%.
Consider `CCOC(=O)Nc1ccc2c(ccn2C(=O)c2cccc(F)c2)c1`, for which the growth was 34.5%.
With `COc1ccc(C=Nc2c(C(=O)Nc3cccc(Cl)c3C)sc3nc(C)c(C(=O)/C=C/c4ccc(OC)cc4)cc23)cc1`, the growth is 17.3%.
The result for `CCNCCNc1cc(-c2ccc(C(=O)OC)cc2)c(C#N)c2nc3ccccc3n12` reads 31.4%; that for `CC(O)C(NC(=O)C1CCCN1C(=O)CNC(=O)C1CC(=O)NCC(=O)NC(Cc2c[nH]c3ccccc23)C(=O)NC(Cc2ccc(O)cc2)C(=O)NCC(=O)NC(CO)C(=O)NC(CCC(N)=O)C(=O)NC(Cc2c[nH]c3ccccc23)C(=O)N1)C(=O)NCC(=O)NC(CCC(N)=O)C(=O)NC(CCCNC(=N)N)C(=O)NC(CC(=O)O)C(=O)O` (stereo not given), 100%.
In the case of `COC(=O)C(CC(=O)c1ccc(-c2ccccc2)cc1)c1ccccc1` (stereo not given), the growth was 52.5%.
The result for `CCN(CC)CCN1C(=O)c2c(c3c4cccnc4[nH]c3c3ccc4ccccc4c23)C1=O` reads 63.3%; that for `COC1OC(COC(C)=O)C(OC(C)=O)C(OC(C)=O)C1OC(C)=O` (stereo not given), 108%.
As to `c1ccc(CN2C(c3ccccc3)=Nc3ccccc3C2c2c[nH]c3ccccc23)cc1` (stereo not given), the growth was 12.4%.

Source of the values: PubChem BioAssay (NCI).
